Laboratory results from PubChem BioAssay AID2435 (The Scripps Research Institute Molecular Screening Center, 2010).
In all, about 320,000 compounds went through this assay and about 1,000 (0.31%) were called active.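 How the source made its calls: active means activation above the mean of all tested compounds plus 3 SD, cutoff set per screening run (cut at about 20% in these data); inactive means the rest.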 This excerpt belongs to a sample that is enriched for actives.

target: Oxytocin receptor (Homo sapiens) (UniProt P30559); experiment: human OXTR agonists, primary screen, fluorescence, CHO-OTR cells, Fluo-8 calcium (AID 2435); conditions: Fluo-8 calcium fluorescence, at 3 µM, stronger effect = higher value, normalized: DMSO 0%, oxytocin 100%;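 further: peak over basal fluorescence ratio from a 100 s FLIPR kinetic read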
Sequence (P30559 whole entry, looked up): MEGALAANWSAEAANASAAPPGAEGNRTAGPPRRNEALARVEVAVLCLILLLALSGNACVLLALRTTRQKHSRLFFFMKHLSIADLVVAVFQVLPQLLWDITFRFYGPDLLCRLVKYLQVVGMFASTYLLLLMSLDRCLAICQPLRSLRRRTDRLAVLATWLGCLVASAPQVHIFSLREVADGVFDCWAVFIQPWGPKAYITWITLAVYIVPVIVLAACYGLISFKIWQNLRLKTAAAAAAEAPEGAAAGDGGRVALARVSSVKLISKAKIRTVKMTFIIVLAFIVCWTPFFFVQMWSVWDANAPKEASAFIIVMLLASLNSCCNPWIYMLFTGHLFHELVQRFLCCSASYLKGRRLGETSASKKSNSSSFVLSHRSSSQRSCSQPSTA

Row | SMILES | activation
1 | CCOC(=O)N1CCN(C(=O)C2CC(c3ccc(F)cc3)=NO2)CC1 (stereo not given) | 0.22% (inactive)
2 | COc1ccc(OCCCn2cccc2/C=C2/C(=N)N3OC(C)=CC3=NC2=O)cc1 | 1.35% (inactive)
3 | COc1ccc(N2CCC(N3CCN(C)C(CCO)C3)CC2)cc1 (stereo not given) | -0.23% (inactive)
4 | COc1cc(/C=C2/SC(=S)N(Cc3ccccc3)C2=O)cc(OC)c1O | 23.8% (active)
5 | Cc1ccccc1CSc1nnc(-c2ccccc2)c(=O)[nH]1 | 0.69% (inactive)
6 | O=C(CCNC(=O)c1ccccc1)Nc1nc2ccccc2s1 | 2.26% (inactive)
7 | CC(C)(C)c1ccc(/C=C/C(=O)Nc2ncccn2)cc1 | -1.37% (inactive)
8 | Cc1ccc2c(c1)N(CC(=O)N1CCC(C)CC1)C(=O)c1cccnc1O2 | 1.7% (inactive)
9 | CN(C)S(=O)(=O)c1ccc(NC(=O)N2CCOCC2)cc1 | -0.79% (inactive)
10 | COc1ccc(NC(=O)Cn2nnc(C(=O)NCCc3ccc(OC)c(OC)c3)c2N)cc1 | -0.34% (inactive)
11 | O=C(Nc1ccc(S(=O)(=O)Nc2ncccn2)cc1)C12CC3CC(CC(C3)C1)C2 | -0.32% (inactive)
12 | C[C@@H]1O[C@@H](OC[C@H]2O[C@@H](Oc3c(-c4ccc(O)cc4)oc4cc(O)cc(O)c4c3=O)[C@H](O)[C@@H](O)[C@@H]2O)[C@H](O)[C@H](O)[C@H]1O | -0.01% (inactive)
13 | CSc1nnc(SCc2nc3sc(C(=O)O)c(C)c3c(=O)[nH]2)s1 | 6.08% (inactive)
14 | O=C(NCCC1CCCCN1S(=O)(=O)c1ccc(Cl)cc1)C(=O)NCc1ccco1 (stereo not given) | -1.1% (inactive)
15 | O=C(c1ccco1)N1CCN(C(=O)C2CC(c3ccc(Cl)c(Cl)c3)=NO2)CC1 (stereo not given) | 5.71% (inactive)
16 | O=C(NC1CC1)C1=C[C@H](c2c[nH]c3ccccc23)C[C@H](OCc2ccc(CO)cc2)O1 | -0.84% (inactive)
17 | CN(c1ccccc1)c1ccc(/C=c2\s/c(=C(/C#N)C(=O)C(C)(C)C)n(Cc3ccco3)c2=O)cc1 | 20.3% (active)
18 | Cn1c2ccccc2c(=O)c2c(O)cccc21 | -1.89% (inactive)
19 | O=C(O)CCn1c(O)c(C=C2N=c3ccccc3=N2)sc1=S | 0.13% (inactive)
20 | CNC(=O)c1csc(Cc2c(Cl)sc3ccc(Cl)cc23)n1 | -2.05% (inactive)
21 | Cc1ccc(S(=O)(=O)N2CCN(C(=O)N3CCOCC3)CC2)c(C)c1 | 0.27% (inactive)
22 | CCc1ccc(NC(=O)Cn2nnc(C(=O)NCc3ccc(OC)cc3)c2N)cc1 | 0.62% (inactive)
23 | COc1ccc(CN2C(=O)CC(Cc3ccc(C)cc3)C2=O)cc1OC (stereo not given) | -1.49% (inactive)

Row | SMILES | activation
24 | Cc1oc2nc(SCC(=O)Nc3ccc(S(N)(=O)=O)cc3)nc(NC(=O)c3ccccc3)c2c1C | 0.48% (inactive)
25 | CC1CN(S(=O)(=O)c2ccc(C(=O)NN3CCN(C)CC3)cc2)CC(C)O1 (stereo not given) | 0.04% (inactive)
26 | COc1ccc([N+](=O)[O-])cc1NCC(=O)c1ccc(C)cc1 | -1.36% (inactive)
27 | CCCC(=O)NC(=S)Nc1ccc(CN2CCOCC2)cc1 | 1% (inactive)
28 | c1ccc2c(c1)OCC(CNc1ncnc3nc[nH]c13)O2 (stereo not given) | 80.8% (active)
29 | CC(C)[C@H](NC(=O)N1CCn2c1nc1ccccc12)C(=O)NCc1ccc2c(c1)OCO2 | -1.49% (inactive)
30 | COc1cc(C(=O)NC2CCN(C)CC2)ccc1Nc1ncc2c(n1)N(C1CCC(O)CC1)CCC(=O)N2C (stereo not given) | 0.79% (inactive)
31 | CC(C)(C)NCC(O)COc1cccc2[nH]c(=O)[nH]c12 (stereo not given) | -0.01% (inactive)
32 | CCc1cccc(CC)c1NC(=O)COc1ccccc1C(=O)c1cc(C#N)c(=O)n(C2CCCCC2)c1 | 2.32% (inactive)
33 | N#CCCN(C(=O)COC(=O)c1ccc2c(c1)OCCO2)c1ccccc1 | 1.54% (inactive)
34 | COc1ccc(S(=O)(=O)NCCc2c[nH]c3ccccc23)cc1OC | 4.77% (inactive)
35 | Oc1ccc2ccc3cccc[n+]3c2c1 | 65.3% (active)
36 | CC(CO)(CO)NC(=O)c1ccc(=O)[nH]n1 | 45.8% (active)
37 | CCCn1nc2cc(C(=O)NCc3ccccc3)ccc2c1OCC | -2.12% (inactive)
38 | COc1ccc(CNC(=O)c2nnn(CC(=O)Nc3cc(C)cc(C)c3)c2N)cc1 | 0.21% (inactive)
39 | O=C(COc1ccc(Cl)cc1)NC(=S)Nc1ccccc1N1CCOCC1 | -0.94% (inactive)
40 | O=C(NCC1CCN(Cc2ccccc2Cl)CC1)Nc1cccc(Cl)c1 | 4.22% (inactive)
41 | O=c1c2ccccc2nc2n1C(CSc1ccc(Cl)cc1)CN2 (stereo not given) | 25.6% (active)
42 | Cc1ccc(NC(=O)CN(C)C(=O)c2cccc(S(=O)(=O)N3CCCC3)c2)cc1 | -1.01% (inactive)
43 | CCCCc1nc(NCCN)c(C#N)c2c1CSC(C)(C)C2 | 7.89% (inactive)
44 | CCOc1cc(/C=C2/C(=N)N3OC(C)=CC3=NC2=O)ccc1OC | -0.04% (inactive)
45 | CCCCCCCCCCCCN1C(=O)CSC1c1cccnc1 (stereo not given) | -0.53% (inactive)
46 | Cc1ccc2oc(=O)c3cnn(CC(=O)N(Cc4ccco4)C4CCCCC4)c3c2c1 | -1.36% (inactive)

Row | SMILES | activation
47 | CCOC(=O)Cn1c(=O)oc2cc(S(=O)(=O)N(C)Cc3ccco3)ccc21 | 1.29% (inactive)
48 | CCOc1ccc(Cn2nnc(C(=O)Nc3ccc(OC)cc3OC)c2N)cc1 | 25.1% (active)
49 | O=C(CCCN1C(=O)CCC1=O)Nc1ccc(Cl)c(C(F)(F)F)c1 | 6.54% (inactive)
50 | CN(C)S(=O)(=O)c1ccc(Oc2ccc(S(=O)(=O)N(C)C)cc2)cc1 | 23.4% (active)
51 | CCOC(=O)N1CCN(CCC(=O)Nc2ccccc2)CC1 | -0.17% (inactive)
52 | COc1ccc(-c2csc3ncnc(N4CCN(S(=O)(=O)c5ccccc5C#N)CC4)c23)cc1 | -0.22% (inactive)
53 | Brc1ccc(C2=CC(c3ccco3)n3ncnc3N2)cc1 (stereo not given) | 16.4% (inactive)
54 | O=[N+]([O-])c1ccccc1N/N=C1\CCc2ccccc21 | 1.32% (inactive)
55 | COc1cccc(CNCCc2c[nH]c3ccccc23)c1OCc1ccccc1F | 23.9% (active)
56 | CCCCCCCCCCOC(=O)Cn1c(COc2ccc(C)cc2)[n+](C)c2ccccc21 | -1.93% (inactive)
57 | CCN1/C(=C\c2ccc3ccccc3[n+]2CC)Sc2cc(C)ccc21 | 23.2% (active)
58 | COc1ccccc1NC(=O)CCCc1c[nH]c2ccccc12 | -0.34% (inactive)
59 | Cn1cccc1C1(C(F)(F)F)NCCNC1=O (stereo not given) | 1.22% (inactive)
60 | COc1cc(C(CCN2CCN(c3ccccc3)CC2)c2c(OC)cc(OC)c3ccc(=O)oc23)cc(OC)c1OC (stereo not given) | 22.2% (active)
61 | COc1ccc(C(=O)NNC(=S)NC(=O)c2ccccc2)cc1 | 55% (active)
62 | O=C(/C=C(O)/C=C/c1ccc(O)cc1)/C=C/c1ccc(O)cc1 | 99.9% (active)
63 | Cc1nc(CC(=O)NNS(=O)(=O)c2ccc(F)c(Cl)c2)cs1 | -0.41% (inactive)
64 | O=c1[nH][nH]c(C(F)(F)F)c1C=NCc1ccccc1Cl | 1.38% (inactive)
65 | CC(=O)c1ccc(NC(=S)NC(=O)CC(C)C)cc1 | -2.1% (inactive)
66 | COc1ccc(/C=C2\SC(=S)N(CCCC(=O)NC3CCCC3)C2=O)cc1OC | -1.19% (inactive)
67 | CC(O)CNCCOc1cccc(Oc2ccccc2)c1 (stereo not given) | 2.15% (inactive)
68 | c1ccc(-c2cc3c(NCC4COc5ccccc5O4)ncnc3s2)cc1 (stereo not given) | -2.32% (inactive)
69 | COC(=O)c1ccc(COC(=O)C2CCN(S(=O)(=O)c3c(Cl)cccc3Cl)CC2)o1 | 0.45% (inactive)

Row | SMILES | activation
70 | COCCCNC(=S)NC(=O)c1ccccc1 | 0.86% (inactive)
71 | O=C(CSc1nc2ncccc2[nH]1)Nc1ccc2c(c1)OCCO2 | -2.32% (inactive)
72 | COc1ccccc1CNS(=O)(=O)c1cc2c3c(c1)CCC(=O)N3CCC2 | 2.19% (inactive)
73 | CCOC(=O)C1=C(NC(=S)NC(=O)c2ccccc2)c2ccccc2CC1(C)C | 25.1% (active)
74 | COc1ccc(CCC(=O)c2ccc(OC)cc2)cc1 | -2.31% (inactive)
75 | Cc1cccc(NC(=S)NCCc2ccc(Cl)cc2)c1C | -1.48% (inactive)
76 | Cc1c(Br)c([N+](=O)[O-])nn1CC(=O)Nc1sc2c(c1C(=O)OC(C)C)CCC(C)C2 (stereo not given) | 0.81% (inactive)
77 | Cc1cccc(OCC(=O)NC(=S)Nc2ccccc2N2CCOCC2)c1 | -0.15% (inactive)
78 | S=C(NCC1COc2ccccc2O1)Nc1ccc(Br)cc1 (stereo not given) | 6.93% (inactive)
79 | CCOC(=O)N1CCN(C(=O)CSc2nc(=O)n3cccc(C)c3n2)CC1 | -0.13% (inactive)
80 | Cn1c(C(=O)OC(C(=O)NC2CCCCC2)c2ccccn2)cc2sccc21 (stereo not given) | -2.18% (inactive)
81 | c1ccc2c(CCN3CCNC[C@H]3Cc3cccc4ccccc34)cccc2c1 | 8.2% (inactive)
82 | Cc1ccc(-c2nn(-c3ccccc3)cc2/C=N/NC(=O)c2ccc3c(c2)OCO3)cc1 | -1.39% (inactive)
83 | CC1CCN(c2c(NCc3ccc(C(=O)NCc4ccccc4)cc3)c(=O)c2=O)CC1 | 0.21% (inactive)
84 | CN(C)CC(O)COc1ccc(C(C)(C)c2ccc(OCC(O)CN(C)C)cc2)cc1 (stereo not given) | 1.29% (inactive)
85 | CC1=CC(C)(C)NC(=S)N1c1ccccc1 | -0.69% (inactive)
86 | CCn1cc(CCC(=O)NCc2ccc(F)cc2)c2ccccc21 | -1.14% (inactive)
87 | CCCc1nc2c(c(=O)c3ccccc3n2C)c(=O)n1C1CCCCCC1 | 52.1% (active)
88 | COc1ccc(Cl)cc1NC(=O)NCC1CCN(Cc2ccccc2F)CC1 | 19.8% (active)
89 | COc1cccc2cc(S(=O)(=O)c3ccc(C)cc3)/c(=N/NS(=O)(=O)c3ccc(C)cc3)oc12 | -0.02% (inactive)
90 | CC1=CC2=NC(=O)/C(=C/c3coc4ccccc4c3=O)C(=N)N2O1 | 30.4% (active)
